# Among all 2,400 compounds or so, about 1,100 (46%) were called active.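 How the source made its calls: active means inhibition above the run cutoff, the mean inhibition of all test compounds plus 3 SD (cut at about 49% in these data); inactive means the rest.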 The set was probably picked from earlier hits. The list is a sample of the results.
# Biological target: Trace amine-associated receptor 1 (Homo sapiens) (UniProt Q96RJ0)
# Assay: loss of beta-PEA response after agonist pre-exposure – cell-based, fluorescence, tachyphylaxis, counter-screen for TAAR1 agonist project, confirmation (AID 651951);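 further: beta-PEA stimulus applied at its EC80; loss of beta-PEA calcium signal after compound pretreatment read as receptor desensitization; 0% = DMSO with beta-PEA at EC80 and 100% = DMSO alone without agonist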
# Conditions: CHO RD-HGA16 hTAAR1, Fluo-8 calcium, at 3 µM, hits give high values
# Chain of Trace amine-associated receptor 1 (Homo sapiens) (Q96RJ0 whole entry, looked up): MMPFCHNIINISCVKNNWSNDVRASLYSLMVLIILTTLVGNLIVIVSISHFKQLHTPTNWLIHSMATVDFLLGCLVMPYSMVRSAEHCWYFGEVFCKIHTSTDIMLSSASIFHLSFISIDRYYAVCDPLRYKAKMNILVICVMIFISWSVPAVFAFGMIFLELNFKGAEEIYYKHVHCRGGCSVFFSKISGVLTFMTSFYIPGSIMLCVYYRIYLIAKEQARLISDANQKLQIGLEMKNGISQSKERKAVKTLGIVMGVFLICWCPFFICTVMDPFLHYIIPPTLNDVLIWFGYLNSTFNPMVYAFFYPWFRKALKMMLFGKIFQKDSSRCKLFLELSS
row,SMILES,inhibition
1,O=C(CCCN=C1NS(=O)(=O)c2ccccc21)OCC(=O)c1ccc(F)c(F)c1,37.4% (inactive)
2,COc1ccc(C(N)c2csc(NC(=O)Nc3cccc(C(F)(F)F)c3)n2)cc1 (configuration not stated),44.9% (inactive)
3,CCCCCc1c(-c2cccc(Br)c2)ncn1CCc1ccccc1OC,20.5% (inactive)
4,COc1ccc(CC(N)c2csc(NC(=O)Cc3ccccc3)n2)cc1 (configuration not stated),23.6% (inactive)
5,CC(NC(=O)c1cc(-c2ccccc2)on1)c1ccccc1 (configuration not stated),51.1% (active)
6,COc1ccc2cc(-c3[nH]ncc3CNCCn3nc(C)cc3C)ccc2c1,13% (inactive)
7,C[C@H](NC(=O)c1ccccc1)C(=O)OCC(=O)c1c[nH]c2ccccc12,79.2% (active)
8,Nc1c(C(=O)c2cccs2)sc2nsc(SCCN3CCCCC3)c12,60.8% (active)
9,CCC(c1nnnn1Cc1ccco1)N(CCc1ccccc1)Cc1cc2cccc(C)c2[nH]c1=O (configuration not stated),20.6% (inactive)
10,COc1cc(OC)c(-n2cc(-c3ccc(Cl)cc3)[nH]c2=O)cc1Cl,79.8% (active)
11,Fc1ccc(NC(=S)N2CCc3[nH]c4ccccc4c3C2)cc1,28.1% (inactive)
12,S=C(NCCc1ccccc1)N1CCn2cccc2C1c1ccncc1 (configuration not stated),83.2% (active)
13,COc1ccc(C(=O)NC(=S)NNC(=O)CCc2ccccc2)cc1,68.4% (active)
14,c1ccc2c(c1)OCC(CNc1ncnc3nc[nH]c13)O2 (configuration not stated),106% (active)
15,O=C(Nc1ccncc1)Nc1ccc(F)cc1,76.4% (active)
16,CN(C(=O)CN(CCO)CC(=O)N(C)C(C)(C)Cc1ccccc1)C(C)(C)Cc1ccccc1,94.8% (active)
17,CC(=O)Nc1ccccc1Sc1ccc2c3c(cccc13)C(=O)N(c1ccc(C)cc1)C2=O,5.11% (inactive)
18,S=C(NCCCc1cnc[nH]1)NCCCN(Cc1ccc(Cl)c(Cl)c1)c1ccc(Br)cn1,59.7% (active)
19,O=C(NCCc1ccccc1)C(=O)NCC1OCCN1S(=O)(=O)c1cccs1 (configuration not stated),36.3% (inactive)
20,O=C(c1noc2c1CCCC2)N1CCc2ccccc2C1,5.47% (inactive)
21,CCCCOc1ccc(CSC(=N)N)cc1[N+](=O)[O-],12.3% (inactive)
22,Oc1ccc2ccc3cccc[n+]3c2c1,19.6% (inactive)
23,CN(C)c1ccc(/C=C2\NC(=S)N(Cc3ccccc3)C2=O)cc1,63.9% (active)
24,CC(C)(C)CC(=O)Nc1nc(C(N)Cc2ccc(C(F)(F)F)cc2)cs1 (configuration not stated),58.9% (active)
25,O=[N+]([O-])c1cc(S(=O)(=O)NCCc2ccccn2)ccc1Cl,39% (inactive)
26,Nc1nnn(CC(=O)N/N=C/c2ccccc2)n1,17.8% (inactive)
27,O=C(NCCc1ccccc1)/C(=C\c1ccc([N+](=O)[O-])cc1)NC(=O)c1ccccc1,7.67% (inactive)

# — PubChem BioAssay AID651951 (The Scripps Research Institute Molecular Screening Center, 2012)
